Unmarked numbers belong to inactive results. No rule for the calls is given here.

The test is described as follows: quenching of GFP signal – biochemical, fluorescence, dose response, round 1, artefact control for Rin1-Abl interaction inhibitor project, late-stage follow-up (AID 624123). To be noted: GFP fluorescence interference/quenching counterscreen. A general note: Counterscreens check selectivity or assay interference.
As a reminder, the IC50 is the concentration needed to halve the response being measured. As for `COc1ccc(C(=O)N2CCC(C(=O)Nc3ccc(CC(=O)Nc4ccc(C(=O)N(C)C5CC5)cc4)cc3)CC2)cc1`, the IC50 was > 67.5 µM.
Take `CN(C(=O)c1ccc(NC(=O)Cc2ccc(NC(=O)C3CCN(C(=O)c4ccc(F)cc4)CC3)cc2)cc1)C1CC1`: the IC50 was > 67.5 µM.
For `CN(C(=O)c1ccc(NC(=O)Cc2ccc(NC(=O)C3CCN(C(=O)c4cccc(F)c4)CC3)cc2)cc1)C1CC1`, the IC50 was > 67.5 µM.
Take `CN(C(=O)c1ccc(NC(=O)Cc2ccc(NC(=O)C3CCN(C(=O)c4ccccc4)CC3)cc2)cc1)C1CC1`: the IC50 was > 67.5 µM.

The values above are taken from PubChem BioAssay AID624123 (The Scripps Research Institute Molecular Screening Center, 2012).
